D1 PAM: enhances dopamine response at the human D1 receptor. potentiation, % at 10 µM. AID 504651. HEK293 TREx D1 cells, calcium flux, dopamine EC20 potentiation. 360,000 tested, 0.036% active; in the data active means potentiation above about 30%
D1 ag: agonists of human D1 dopamine receptor; HEK293 T-REx D1 cells, calcium flux, agonist mode; activation, % at 2 µM; 360,000 tested, 1% active; AID 504660
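Inducible HEK293 T-REx D1 cells, force-coupled to calcium signalling, were plated at 4000 cells/well with tetracycline and held overnight at 30 C. After no-wash calcium dye loading, compound-evoked calcium rise over 180 s flagged agonists.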
D1 antag: human D1 dopamine receptor antagonism | P21728 | HEK293 TREx D1 cells, calcium flux, dopamine EC80; hits give low values | activity change, negative = inhibition, % at 10 µM | 360,000 tested, 3.2% active; in the data active means activity change below about -30%
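After overnight tetracycline induction at 30 C, force-coupled D1 HEK293 cells took up a no-wash calcium dye at room temperature. Compounds were added and monitored 180 s, and the response to EC80 dopamine was then recorded.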
TRHR agonist: TRH receptor (human) agonism | P34981 | TRHR cells, calcium flux fluo-8, FDSS agonist mode | activation, % at 2 µM | 360,000 tested, 0.18% active
Target sequence (P34981 whole entry, looked up): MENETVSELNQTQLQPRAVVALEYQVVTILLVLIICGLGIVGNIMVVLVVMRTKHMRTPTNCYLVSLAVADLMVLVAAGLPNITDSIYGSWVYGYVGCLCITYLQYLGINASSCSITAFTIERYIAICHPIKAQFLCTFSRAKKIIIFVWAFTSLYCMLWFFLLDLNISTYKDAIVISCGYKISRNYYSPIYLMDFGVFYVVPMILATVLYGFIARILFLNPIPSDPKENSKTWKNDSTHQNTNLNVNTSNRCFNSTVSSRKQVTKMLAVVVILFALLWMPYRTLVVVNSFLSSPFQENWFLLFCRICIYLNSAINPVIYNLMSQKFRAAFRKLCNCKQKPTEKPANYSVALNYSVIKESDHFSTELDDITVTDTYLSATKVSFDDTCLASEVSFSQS
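Steps: seed TRHR cells overnight; add fluo-8 no-wash Ca dye, RT 30 min–1.5 h; record 10 s baseline; pin-transfer compounds; monitor fluorescence 1 cycle/s for the agonist window. Calcium increases flag candidate agonists.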
TRHR PAM: TRH receptor (human) allosteric enhancement. P34981. TRHR cells, fluo-8 calcium fluorescence, EC20 TRH enhancement. enhancement, % at 2 µM. 360,000 tested, 0.66% active. AID 493056; in the data active means enhancement above about 30%
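Enhancer read-out: after compound pinning and an initial kinetic agonist-mode read, an EC20 of TRH (10 nM final) was injected and fluo-8 calcium signal (Ex 480/Em 530) followed at 1 s/cycle for 100 cycles in TRHR-expressing cells.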
Glioma ERSR ind: ER stress response induction in glioma; U87-MG GRP78 promoter luciferase reporter, 16 h; 420,000 tested, 0.02% active; Potency, µM, usual class: activators; active means well fitted activation curve with a large enough effect; further: series mostly up to about 76 µM; nearly all actives have a fitted effect of over 35% in size
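ERSR induction read as luciferase luminescence (Bright-Glo, 10 min at room temperature) in stably transfected human U87-MG glioma cells exposed to compounds for 16 h, using GRP78 as sensor.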
Each line names hits and unclear results; the compound was inactive in the other large screens; ! = a repeat was not active. The list is not random: actives were taken first. Their share in the collection is about 4%. Unless noted, no stated cut-off is given here; in the data, active means activation above about 30%; inactive means the rest.

Cc1ccc(NC(=O)c2oc3c(c2C)-c2[nH]ncc2CC3)c(Cl)c1	D1 antag -43
COc1ccc(C)cc1-n1nnnc1SC(C)C(=O)NC1CCCC1 (configuration not stated)	none (no result: D1 PAM, D1 ag, D1 antag, TRHR agonist, TRHR PAM)
Cc1ccccc1N1CCN(C2CCCN(C(=O)c3cc(CC(C)C)nn3C)C2)CC1 (configuration not stated)	D1 antag -32
Cc1csc(SCC(=O)c2cc(C)n(Cc3cccs3)c2C)n1	none
Cc1ccc(CNC(=O)c2sc3nc4n(c(=O)c3c2C)CCCCC4)cc1	none
CCOC(=O)C1(C)CCN1C(=O)c1ccc(N(C)C)cc1 (configuration not stated)	none (no result: D1 PAM, D1 ag, D1 antag, TRHR agonist, TRHR PAM)
Cc1ccc2cccc(N=Cc3c(C)[nH]n(-c4ccccc4)c3=O)c2n1	none
O=C(Nc1ccncc1)Nc1ccccn1	none
Brc1ccc2[nH]c3c(N4CCc5ccccc5C4)ncnc3c2c1	none (no result: D1 antag)
Cc1ccc(OCCCC(=O)Nc2ccc(Br)cc2)cc1	D1 antag -67
COC(=O)CCC(C)N1CCC(Oc2ccc(C(=O)N3CCCC3)cc2)CC1 (configuration not stated)	D1 antag -30
O=C(Cn1cc(C(=O)c2ccco2)c2ccccc21)NC1CCCCC1	none
COc1ccc(C)cc1N(CC(=O)N1CCCCCC1)S(=O)(=O)c1ccccc1	none
Cc1[nH]c2ccc(F)cc2c1CCN(Cc1cccnc1)C(=S)Nc1ccc(F)cc1	D1 antag -37.3
O=C(Nc1ccc(-c2nc3ccccc3s2)c(O)c1)c1ccc(Br)cc1	D1 antag -33.3
COc1ccc(CN2CCN(C(=O)c3ccc(-c4ccccc4)cc3)CC2)c(OC)c1OC	none
N#C/C(=C\c1cn(Cc2ccc(F)cc2)c2ccccc12)C(=O)NCc1ccco1	D1 antag -35.8
Cc1cc(C)c(Cn2c3ccccc3c3cnn(CC(=O)NCc4cccs4)c(=O)c32)c(C)c1	none
CC(NC(=O)Nc1ccc([N+](=O)[O-])cc1)C(c1cccs1)N1CCCC1 (configuration not stated)	D1 ag 175
CC(=O)c1ccc(N2CCN(C(=O)Nc3ccc(C(C)C)cc3)CC2)cc1	D1 antag -47.1
CCCCOc1ccc(NC2=NC3(CCCCC3)N=C(N)N2)cc1	none
CC(=O)c1c(C(=O)O)[nH]c(C(=O)O)c1C	none
c1ccc(CCn2c(SCc3ccccc3)nnc2-c2ccncc2)cc1	D1 ag 34.7
O=C(CCN1C(=O)C2C3C=CC(C4CC34)C2C1=O)OCC(=O)c1ccccc1 (configuration not stated)	none
COc1cccc(/C=N/NC(=O)CNC(=O)COc2cccc(C)c2)c1O	none
O=C(Nc1nnc(SCc2ccccc2F)s1)c1ccco1	D1 antag -82
COc1cc(N)c(Cl)cc1C(=O)N[C@@H]1CCN(CCCOc2ccc(F)cc2)C[C@@H]1OC	D1 antag -58 (no result: Glioma ERSR ind)
COc1ccc(CN2CCNC(=O)C2CC(=O)N(C)CC2CCOCC2)cc1OC (configuration not stated)	none
N#Cc1c(F)cccc1N1CCN(Cc2ccc3c(c2)OCO3)CC1	D1 antag -37 (no result: D1 PAM)
O=C(NCCN1CCCCC1)Nc1ccc(F)cc1F	TRHR PAM 36.9
C(=N\Nc1ccc(-n2ccnc2)nn1)/c1ccccc1	none
CCc1ccc(NC(=O)c2cnc(N3CCN(c4ccccn4)CC3)c3ccccc23)cc1	D1 antag -40
Cc1ccsc1/C=C/C1=Cc2c(sc(NC(=O)CSc3n[nH]c(N)n3)c2C#N)C(C)(C)C1	D1 PAM 97.9, D1 ag 33.5
FC(F)(F)c1cc(N2CCN(Cc3ccccc3)CC2)c2ccccc2n1	none
CCCCn1c(CN(C)Cc2ccccc2)nc2c1c(=O)n(C)c(=O)n2C	none
COc1ccc(CCC(C)NCc2ccc(Cl)c(Cl)c2)cc1 (configuration not stated)	D1 ag 31.7
COC(=O)c1ccc(CSc2nc3ccc(S(N)(=O)=O)cc3[nH]2)cc1	TRHR PAM 36
CSc1nc2ccc(S(=O)(=O)N3CCOCC3)cc2s1	none
COc1ccc(NC(=O)NNC(=O)COc2ccc3cc(Br)ccc3c2)c(OC)c1	D1 antag -32.5
COc1ccc(OC)c(NC2=NC3(CCCCC3)N=C(N)N2)c1	D1 antag -54
CCCCCCn1c(SCC(=O)OC)nc2c1c(=O)[nH]c(=O)n2C	D1 PAM 37
COc1ccc(NC(=O)CN(C)C(=O)c2cc(-c3ccncc3)nc3ccccc23)cc1	none
COc1ccccc1C(=O)NNC(=O)C(=O)N1CCCCC1	none
O=C(NC1=NCCS1)c1sc2ccccc2c1Cl	none
COc1ccc(C2CC(c3ccc(F)cc3)=NN2c2ccccc2)cc1OC (configuration not stated)	D1 antag -78.4
O=C1NCCCCC1NS(=O)(=O)c1ccc(F)c(F)c1 (configuration not stated)	none
COc1ccc(CNc2ncnc3c2[nH]c2cc(OC)c(OC)cc23)cc1	none
C#CCOCCOCCOCCNc1nc(N2CCN(C(=O)CCCCCCCCCCNC(=O)[C@@H](CCC(=O)O)n3cc(CCCCCN)nn3)CC2)nc(N2CCN(C(=O)CCCCCCCCCCNC(=O)[C@H]([C@@H](C)CC)n3cc(CCCCCN)nn3)CC2)n1	D1 PAM 36.9
Cc1c(C(=O)NCCSCc2c(Cl)cccc2Cl)cccc1[N+](=O)[O-]	D1 ag 44, D1 antag -32
COc1ccc(NC(=O)CCNS(=O)(=O)c2ccc3c(c2)CC(C)N3C(=O)C2CC2)cc1 (configuration not stated)	none
CC(Nc1nc(Cl)nc2nc[nH]c12)c1ccccc1 (configuration not stated)	none (no result: D1 PAM, D1 ag, D1 antag, TRHR agonist, TRHR PAM)
COCCn1c(N2CCN(c3ccc(OC)cc3)CC2)nc2c1c(=O)n(C)c(=O)n2C	none
CN(C)c1ccc(/C=C2\C(=N)N3N=C(CC(=O)N4CCCCC4)SC3=NC2=O)cc1	D1 ag 36.5, TRHR agonist 30.6
N#Cc1ccc(C[C@@H](NS(=O)(=O)c2ccc(C(=O)O)cc2)C(=O)O)cc1	D1 antag -35.1 (no result: Glioma ERSR ind)
COc1ccc(CCN2CC(C(=O)OCC(=O)NC(Cc3ccccc3)C(C)=O)CC2=O)cc1OC (configuration not stated)	none (no result: D1 PAM, D1 ag, D1 antag, TRHR agonist, TRHR PAM)
O=C(C1CC1)N1CCc2cc(Br)cc(S(=O)(=O)Nc3ccc(F)c(F)c3)c21	D1 antag -31.2
O=C(/C=C/c1cn(-c2ccccc2)nc1-c1ccccc1)Nc1ccc(C(=O)O)cc1	Glioma ERSR ind inconclusive
COc1ccccc1Nc1nn2c(=O)c3ccc(C(=O)N4CCCCC4)cc3nc2s1	D1 antag -43!
CC(C)NCC(O)c1ccc(O)c(O)c1 (configuration not stated)	TRHR PAM 36
CS(=O)(=O)Nc1ccccc1C(=O)NCCSc1ccc(Cl)cc1	D1 antag -31.9
O=c1c2ccccc2nnn1Cc1nnc(-c2ccccc2Br)o1	D1 ag 47

Source: PubChem (National Center for Advancing Translational Sciences (NCATS))
